Cycloheximide cs: counter-screen for Shiga toxin inhibitors: cycloheximide protein synthesis inhibition; cell reporter, cycloheximide protein synthesis inhibition counterscreen; max response, %; 300,000 tested, 12% active; in the data active means max response mostly above about 13%, no sharp cut-off; inactive means mostly below about 14%; further: read at 38.3 µM for the half of the compounds with a filed dose; 0% is about no effect
Pf growth 96h: P. falciparum growth inhibition at 96 hours. Potency, µM (titrated, usually from 28.7 µM), for the others: at the highest dose activity change, negative = inhibition, usual class: inhibitors. P. falciparum luciferase reporter growth, 96 h. 320,000 tested, 6.9% active; further: potency means the concentration at half of the fitted maximal effect; on the % scale 0 is the no-effect control and ±100 the full control effect
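P. falciparum expressing integrated firefly luciferase, in erythrocytes at 2% hematocrit, 0.05% parasitemia, incubated with compounds 96 h at 37 C, 5% CO2. Growth inhibition read as loss of luminescence; two-generation exposure targets delayed-death apicoplast inhibitors.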
Pf growth 48h: inhibits P. falciparum growth in the first generation, 48 h; P. falciparum luciferase growth in erythrocytes, 48 h; Potency, µM (titrated, usually from 28.7 µM), for inactives: at the top dose activity change, negative = inhibition, usual class: inhibitors; 310,000 tested, 5.9% active; AID 504832; further: potency means the concentration at half of the fitted maximal effect; on the % scale 0 is the no-effect control and ±100 the full control effect
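Parasite viability was followed by luminescence of a genomically integrated firefly luciferase. Cultures held 0.1% parasitemia at 2% hematocrit (final), incubated under 5% CO2 at 37 C.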
AMA1 RON2 block: disrupts binding of P. falciparum AMA1 to RON2. AlphaScreen AMA1-biotinylated RON2 peptide binding. Potency, µM (series often up to 58.2 µM), inactives show top-dose activity change, negative = inhibition, actives largely listed as inhibitors. 360,000 tested, 0.2% active;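 further: potency means the concentration at half of the fitted maximal effect; 0% = vehicle wells and -100% = peptide control; nearly all actives have a fitted effect of over 45% in size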
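AMA1 (3D7) with his tag at 25 nM final met compounds first, then biotinylated RON2 peptide at 25 nM; detection used donor plus acceptor beads, 10 µg/mL apiece, read by AlphaScreen after 30 min at room temperature.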
Shiga toxin inh: blocks Shiga toxin action in Vero cells. 290,000 tested, 9.2% active. inhibition, % at 38.7 µM. Vero cells, Shiga toxin protein synthesis inhibition reporter. AID 2315; in the data active means inhibition mostly above about 28%, no sharp cut-off; inactive means mostly below about 43%; further: 0% is about no effect
HCV inh: inhibitors of hepatitis C virus infection; Huh7.5.1 HCVcc-Cre infection, luciferase reporter, 44 h; Potency, µM (top dose mostly 41.8 µM), inactives show at the highest dose activity change, negative = inhibition, most hits filed as inhibitors; 340,000 tested, 3.4% active; AID 651820; further: potency means the concentration at half of the fitted maximal effect; on the % scale 0 is the no-effect control and ±100 the full control effect
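Seed cells (1,000/well) for 4 h; treat with compound and infect with HCVcc-Cre, moi about 0.5. Incubate 44 h, then detect luciferase activity.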
Starred values were filed as active, the others as inactive; [ ] = remark or other dose. Hits are enriched below; roughly 21% of the tested compounds scored in any of these assays. Unless noted, the call rests on the fitted dose curve; in most records, active means well fitted curve in the direction sought with a large enough effect; inconclusive means small, poorly fitted or top-dose-only effect, or another doubt; inactive means no such curve, though single readings can be large; an effect the other way counts as inactive or inconclusive.

Results for COc1ccc(-c2cc3nc(C4CCN(C(=O)OC(C)(C)C)CC4)c(C(=O)O)cn3n2)cc1 ?
Cycloheximide cs: -1; Pf growth 96h: 16%; Pf growth 48h: 1.3µM*; AMA1 RON2 block: 2%; Shiga toxin inh: -3; HCV inh: 24%

Results for O=C1Nc2ccccc2Nc2ccc([N+](=O)[O-])cc21 ?
Cycloheximide cs: 4; Pf growth 96h: -1%; Pf growth 48h: -30%; AMA1 RON2 block: 2%; Shiga toxin inh: 9; HCV inh: 4%

Results for COc1ccc(Nc2ncnc3scc(-c4ccc(OC)cc4)c23)cc1 ?
Cycloheximide cs: -1; Pf growth 96h: 9.3µM*; Pf growth 48h: -17%; AMA1 RON2 block: -12%; Shiga toxin inh: -8; HCV inh: 6.3µM*

How did Cc1cc(C)n(-c2nc(SCC(=O)O)c3c4c(sc3n2)COC(C)(C)C4)n1 do in these assays?
Cycloheximide cs: -1; Pf growth 96h: inconclusive; Pf growth 48h: inconclusive; AMA1 RON2 block: 2%; Shiga toxin inh: -13; HCV inh: -2%

How did Cc1c(NCc2cc(Cl)cc(Cl)c2O)c(=O)n(-c2ccccc2)n1C do in these assays?
Cycloheximide cs: -3; Pf growth 96h: -19%; AMA1 RON2 block: 34%; Shiga toxin inh: -10; HCV inh: inconclusive

What do the screens show for `O=C(CCc1ccncc1)N1CCCC(Nc2ccc(F)c(F)c2)C1` (configuration not stated)?
Cycloheximide cs: 1; Pf growth 96h: 13µM*; Pf growth 48h: 0%; AMA1 RON2 block: -6%; Shiga toxin inh: -2; HCV inh: 7%

How did Cc1cc(Cl)ccc1OCC(=O)Nc1ccccc1C(=O)N1CCOCC1 do in these assays?
Cycloheximide cs: 8; Pf growth 96h: 82%; Pf growth 48h: -4%; AMA1 RON2 block: 13%; Shiga toxin inh: -3; HCV inh: 10%

How did Cc1nnc(Sc2cc(C(=O)NCCCN(C)Cc3ccccc3)c3ccccc3n2)s1 do in these assays?
Cycloheximide cs: -2; Pf growth 96h: 2.1µM*; Pf growth 48h: inconclusive; AMA1 RON2 block: 16%; Shiga toxin inh: -2; HCV inh: -13%

What do the screens show for `CN(C)c1ccc(C=O)c(Oc2ccccc2)c1`?
AMA1 RON2 block: -5%

Results for COc1ccc(OCC(=O)Nc2ccc(-c3nc4cc(C)c(C)cc4o3)cc2)cc1 ?
Cycloheximide cs: 51*; Shiga toxin inh: 98*

Results for S=C(NC1CCCC1)N1CCN(c2ccccn2)CC1 ?
Cycloheximide cs: 1; Pf growth 96h: 2.1µM*; Pf growth 48h: 4%; AMA1 RON2 block: 10%; Shiga toxin inh: -3; HCV inh: 7%

What do the screens show for `CC(OC(=O)c1cccnc1Cl)C(=O)Nc1ccc2c(c1)OCCO2` (configuration not stated)?
Cycloheximide cs: 12; Pf growth 96h: 26%; Pf growth 48h: 11%; AMA1 RON2 block: 0%; Shiga toxin inh: 3; HCV inh: 20%

Results for CC1(C)CC(=O)C=C(c2ccc(-c3ccc(OC(F)(F)F)cc3)cc2)C1=O ?
AMA1 RON2 block: -21%

How did O=C(CN1C(=O)NC2(CCCc3ccccc32)C1=O)Nc1cc(F)ccc1F (configuration not stated) do in these assays?
Pf growth 96h: 6%; Pf growth 48h: -9%; AMA1 RON2 block: -2%; HCV inh: 14%

What do the screens show for `Cc1ccccc1OCCC(=O)OCC(=O)NNC(=O)c1cccs1`?
Pf growth 96h: 1%; Pf growth 48h: -15%; AMA1 RON2 block: 121%; HCV inh: 13%

Results for COc1cc(S(=O)(=O)n2cnc3ccccc32)ccc1Br ?
Cycloheximide cs: -3; Pf growth 96h: 1%; Pf growth 48h: 48%; AMA1 RON2 block: -6%; HCV inh: 11%

How did OC[C@@H]1CN(Cc2cccs2)C[C@H](n2cnc3c(NC4CCC4)ncnc32)O1 do in these assays?
AMA1 RON2 block: -3%

What do the screens show for `O=C(CCc1nnc2ccc(NCc3ccco3)nn12)Nc1ccccc1F`?
Cycloheximide cs: 6; Pf growth 96h: 32%; Pf growth 48h: 22%; AMA1 RON2 block: 8%; Shiga toxin inh: 5; HCV inh: 1%

Results for CC1CCCN(S(=O)(=O)c2ccc(NC(=O)c3cccc(-n4cnnn4)c3)cc2)C1 (configuration not stated) ?
Cycloheximide cs: 9; Pf growth 96h: 11%; Pf growth 48h: 12µM*; AMA1 RON2 block: -20%; Shiga toxin inh: 22; HCV inh: inconclusive

Results for Cc1ccc2nc3c(c(Nc4ccccc4)c2c1)CCC3 ?
Cycloheximide cs: -2; Pf growth 96h: 9.3µM*; Pf growth 48h: inconclusive; AMA1 RON2 block: -11%; Shiga toxin inh: -7; HCV inh: inconclusive

What do the screens show for `O=C(NC1CCN(C(=O)N2c3ccccc3Sc3ccccc32)CC1)c1ccccc1F`?
Cycloheximide cs: -1; Pf growth 96h: inconclusive; Pf growth 48h: 2.9µM*; AMA1 RON2 block: -22%; Shiga toxin inh: -5; HCV inh: inconclusive

What do the screens show for `CCN(CC)CCn1c(=O)n(-c2ccc(Cl)cc2)c(=O)c2c3c(sc21)CN(C)CC3`?
Cycloheximide cs: 2; Pf growth 96h: -15%; Pf growth 48h: 4.7µM*; AMA1 RON2 block: 14%; Shiga toxin inh: 52; HCV inh: 4µM*

How did C/C(N)=C(/C#N)C(=O)COC(=O)c1cccc(O)c1 do in these assays?
Cycloheximide cs: 17; Pf growth 96h: 266%; Pf growth 48h: 40%; AMA1 RON2 block: -4%; Shiga toxin inh: 97*; HCV inh: 5%

What do the screens show for `CC(C)(C)c1ccc(C(=O)NC2CCS(=O)(=O)C2)cc1` (configuration not stated)?
Cycloheximide cs: 10; Pf growth 96h: -1%; Pf growth 48h: 41%; AMA1 RON2 block: -8%; Shiga toxin inh: 24; HCV inh: 1%

Results for O=C(NC1C2CC3CC(C2)CC1C3)c1ccc(Br)o1 (configuration not stated) ?
Cycloheximide cs: 5; Pf growth 96h: 51%; Pf growth 48h: inconclusive; AMA1 RON2 block: -8%; Shiga toxin inh: -3; HCV inh: -2%

What do the screens show for `CCOC(=O)c1cc(C#N)c(N2CCN(C(=O)c3cccc(C(F)(F)F)c3)CC2)nc1C(F)(F)F`?
Cycloheximide cs: -2; Pf growth 96h: inconclusive; Pf growth 48h: 5.9µM*; AMA1 RON2 block: 1%; Shiga toxin inh: -18; HCV inh: 8.9µM*

How did COc1ccc(C(=O)Nc2ccc(NC(=O)c3cccs3)cn2)cc1 do in these assays?
Cycloheximide cs: 20*; Pf growth 96h: -13%; Pf growth 48h: 38%; AMA1 RON2 block: inconclusive; Shiga toxin inh: 43; HCV inh: 3%

Screening data (PubChem)
